Experimental data published in the supplement of paper PMC10849652.
Targets with a hit are over-represented here; the source holds about 8,800 in all. About 0.5% of all pairs of compound and target were hits.

Experiments:
Assay in all cases: log2 fold change, soluble protein after heating vs DMSO (PISA); higher = thermal stabilisation; K562 lysate, 10 uM; active = over 0.2 and 3.5 SD of the protein, either way, in both replicates (recomputed)
alvocidib = compound: CN1CC[C@H](c2c(O)cc(O)c3c(=O)cc(-c4ccccc4Cl)oc23)[C@H](O)C1 [alvocidib]
Summary of the method: (§1)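 Thermal stability, expressed as log-two fold change relative to solvent controls, is given from duplicates. Crude K562 extract in PBS pH 7.4 with 1 mM MgCl2, at 1 mg/mL protein, was treated with 10 μM compound for 30 min and heated in aliquots for 3 min across 48°C-58°C. After pooling, adjustment to 0.5% NP-40 at 4°C and centrifugation at 21,000xg for 90 min, supernatant protein was measured by TMTpro 16plex LC-MS/MS with channel sums equalised.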

Tubastatin A = compound: CN1CCc2c(c3ccccc3n2Cc2ccc(C(=O)NO)cc2)C1 [Tubastatin A]
Summary of the method: as §1

[1] = compound: CNC(=O)C1=CC=CC=C1NC2=NC(=NC=C2Cl)NC3=C(C=C(C=C3)N4CCOCC4)OC
Summary of the method: as §1

defactinib = compound: CNC(=O)c1ccc(Nc2ncc(C(F)(F)F)c(NCc3nccnc3N(C)S(C)(=O)=O)n2)cc1 [defactinib]
Summary of the method: as §1

[2] = compound: CNc1nc(-c2ccc3c(N)n[nH]c3c2)cc(N2C[C@@H](C(=O)NC3CCCCC3)CC[C@H]2C)n1
Summary of the method: as §1

encorafenib = compound: COC(=O)N[C@@H](C)CNc1nccc(-c2cn(C(C)C)nc2-c2cc(Cl)cc(NS(C)(=O)=O)c2F)n1 [encorafenib]
Summary of the method: as §1

[3] = compound: COC(=O)[C@H](CCSC)NC(=O)C1=C(C=C(C=C1)NC[C@H](CS)N)C2=CC=CC=C2
Summary of the method: as §1

alisertib = compound: COc1cc(Nc2ncc3c(n2)-c2ccc(Cl)cc2C(c2c(F)cccc2OC)=NC3)ccc1C(=O)O [alisertib]
Summary of the method: as §1

[4] = compound: COc1cc2nc(-c3cc(F)ccc3O)nc(N[C@@H]3CNC[C@H]3C(C)(C)O)c2cc1OC
Summary of the method: as §1

gefitinib = compound: COc1cc2ncnc(Nc3ccc(F)c(Cl)c3)c2cc1OCCCN1CCOCC1 [gefitinib]
Summary of the method: as §1

Measured: log2 fold change

SRP54 (UniProt P61011)
Chain of UniProt P61011 (P61011 whole entry, looked up): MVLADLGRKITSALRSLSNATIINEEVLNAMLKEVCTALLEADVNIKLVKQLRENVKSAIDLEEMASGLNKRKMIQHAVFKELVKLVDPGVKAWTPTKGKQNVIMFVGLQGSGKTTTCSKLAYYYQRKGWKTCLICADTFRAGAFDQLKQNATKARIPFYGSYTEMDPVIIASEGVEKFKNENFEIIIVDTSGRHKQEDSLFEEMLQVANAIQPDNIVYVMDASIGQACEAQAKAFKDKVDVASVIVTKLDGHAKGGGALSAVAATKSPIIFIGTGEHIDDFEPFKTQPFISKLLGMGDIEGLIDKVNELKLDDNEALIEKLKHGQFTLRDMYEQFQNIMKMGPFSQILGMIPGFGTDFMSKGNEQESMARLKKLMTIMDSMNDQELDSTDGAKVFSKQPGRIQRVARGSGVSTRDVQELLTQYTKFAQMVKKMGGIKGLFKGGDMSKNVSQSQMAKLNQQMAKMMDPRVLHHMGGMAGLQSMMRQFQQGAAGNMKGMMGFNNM
inactive: alvocidib -0.023 | Tubastatin A 0.01 | [1] -0.011 | defactinib 0.035 | [2] 0.023 | encorafenib 0.067 | [3] 0.011 | alisertib 0.055 | [4] 0.043 | gefitinib -0.025

SPC25 (UniProt Q9HBM1)
inactive: alvocidib -0.015 | Tubastatin A 0.009 | [1] 0.024 | defactinib -0.017 | [2] -0.014 | encorafenib 0.034 | [3] 0.014 | alisertib -0.008 | [4] -0.043 | gefitinib -0.011

SPATA5 (UniProt Q8NB90)
inactive: alvocidib 0.033 | Tubastatin A -0.101 | [1] 0.007 | defactinib 0.029 | [2] 0.085 | encorafenib 0.04 | [3] 0.008 | alisertib 0.025 | [4] 0.004 | gefitinib -0.024

TARDBP (UniProt Q13148)
inactive: alvocidib -0.006 | [1] -0.044 | defactinib 0 | [2] -0.139 | encorafenib 0.181 | [3] 0.137 | alisertib 0.012 | [4] -0.004 | gefitinib 0.06
active: Tubastatin A -0.318

SRSF9 (UniProt Q13242)
inactive: alvocidib -0.021 | Tubastatin A -0.165 | [1] 0.002 | defactinib -0.054 | [2] -0.044 | encorafenib 0 | [3] -0.084 | alisertib -0.013 | [4] -0.017 | gefitinib -0.022

SLC19A1 (UniProt P41440)
inactive: alvocidib -0.106 | Tubastatin A 0.047 | [1] 0.025 | defactinib 0.01 | [2] 0.037 | encorafenib 0.011 | [3] -0.018 | alisertib -0.005 | [4] 0.039 | gefitinib 0.026

TAF6L (UniProt Q9Y6J9)
Chain of UniProt Q9Y6J9 (Q9Y6J9 whole entry, looked up): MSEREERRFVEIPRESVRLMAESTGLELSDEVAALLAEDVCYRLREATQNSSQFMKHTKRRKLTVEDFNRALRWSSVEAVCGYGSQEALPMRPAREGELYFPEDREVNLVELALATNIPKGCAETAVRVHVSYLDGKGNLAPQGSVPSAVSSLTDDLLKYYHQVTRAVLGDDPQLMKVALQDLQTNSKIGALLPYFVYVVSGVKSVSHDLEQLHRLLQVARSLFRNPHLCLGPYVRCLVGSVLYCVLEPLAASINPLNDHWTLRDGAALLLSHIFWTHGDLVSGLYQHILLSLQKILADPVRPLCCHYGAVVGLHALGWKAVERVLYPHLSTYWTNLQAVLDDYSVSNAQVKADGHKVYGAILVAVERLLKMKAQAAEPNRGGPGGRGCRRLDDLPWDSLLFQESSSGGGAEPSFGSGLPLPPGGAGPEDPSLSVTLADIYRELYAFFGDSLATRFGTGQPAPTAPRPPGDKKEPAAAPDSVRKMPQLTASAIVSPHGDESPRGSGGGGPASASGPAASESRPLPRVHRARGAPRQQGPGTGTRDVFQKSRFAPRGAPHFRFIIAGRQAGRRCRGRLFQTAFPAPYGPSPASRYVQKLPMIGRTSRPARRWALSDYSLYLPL
inactive: alvocidib 0.018 | Tubastatin A -0.109 | [1] -0.035 | defactinib 0.001 | [2] -0.116 | encorafenib 0.096 | [3] -0.051 | alisertib 0.006 | [4] 0.006 | gefitinib -0.046

SFR1 isoform 2 (UniProt Q86XK3)
Chain of UniProt Q86XK3 (Q86XK3 whole entry, looked up): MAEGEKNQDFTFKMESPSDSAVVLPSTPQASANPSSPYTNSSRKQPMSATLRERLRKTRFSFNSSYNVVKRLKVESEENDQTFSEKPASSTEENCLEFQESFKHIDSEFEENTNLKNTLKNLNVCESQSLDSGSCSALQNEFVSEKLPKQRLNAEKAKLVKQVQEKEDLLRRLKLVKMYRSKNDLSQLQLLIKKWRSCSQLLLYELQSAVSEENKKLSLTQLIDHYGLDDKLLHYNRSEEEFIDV
inactive: alvocidib -0.014 | Tubastatin A -0.003 | [1] -0.009 | defactinib -0.155 | [2] -0.005 | encorafenib 0.014 | [3] -0.007 | alisertib 0.004 | [4] -0.007 | gefitinib -0.03

SMG7 (UniProt Q92540)
inactive: alvocidib -0.003 | Tubastatin A 0.008 | [1] 0.018 | defactinib 0.076 | [2] -0.017 | encorafenib 0.025 | [3] 0.202 | alisertib 0.015 | [4] 0.132 | gefitinib 0.032

SKA2 (UniProt Q8WVK7)
inactive: alvocidib 0.003 | Tubastatin A -0.119 | [1] -0.077 | defactinib -0.014 | [2] -0.02 | encorafenib 0.032 | [3] -0.001 | alisertib 0.036 | [4] -0.009 | gefitinib 0.006

SSU72 (UniProt Q9NP77)
inactive: alvocidib -0.127 | Tubastatin A -0.05 | [1] -0.035 | defactinib -0.026 | [2] -0.032 | encorafenib -0.04 | [3] 0.183 | alisertib -0.016 | [4] -0.013 | gefitinib -0.004

STK36 (UniProt Q9NRP7)
inactive: alvocidib -0.33 | Tubastatin A 0.331 | [1] -0.048 | defactinib -0.263 | [2] 0.528 | encorafenib -0.027 | [3] 0.042 | alisertib 0.081 | [4] 0.199 | gefitinib -0.093

SRPK1 (UniProt Q96SB4)
inactive: Tubastatin A -0.062 | [1] 0.189 | defactinib 0.106 | [2] 0.008 | encorafenib -0.029 | [3] 0.102 | alisertib 0.006 | [4] 0.015 | gefitinib 0.018
active: alvocidib 0.286

SLC25A32 (UniProt Q9H2D1)
inactive: alvocidib -0.05 | Tubastatin A 0.037 | [1] -0.01 | defactinib 0.03 | [2] 0.052 | encorafenib 0.04 | [3] 0.01 | alisertib 0.036 | [4] 0.001 | gefitinib -0.033

SPG11 (UniProt Q96JI7)
inactive: alvocidib 0.161 | Tubastatin A -0.129 | [1] -0.058 | defactinib -0.015 | [2] -0.003 | encorafenib 0.049 | [3] 0.088 | alisertib -0.041 | [4] 0.07 | gefitinib -0.024

SKP2 (UniProt Q13309)
Chain of UniProt Q13309 (Q13309 whole entry, looked up): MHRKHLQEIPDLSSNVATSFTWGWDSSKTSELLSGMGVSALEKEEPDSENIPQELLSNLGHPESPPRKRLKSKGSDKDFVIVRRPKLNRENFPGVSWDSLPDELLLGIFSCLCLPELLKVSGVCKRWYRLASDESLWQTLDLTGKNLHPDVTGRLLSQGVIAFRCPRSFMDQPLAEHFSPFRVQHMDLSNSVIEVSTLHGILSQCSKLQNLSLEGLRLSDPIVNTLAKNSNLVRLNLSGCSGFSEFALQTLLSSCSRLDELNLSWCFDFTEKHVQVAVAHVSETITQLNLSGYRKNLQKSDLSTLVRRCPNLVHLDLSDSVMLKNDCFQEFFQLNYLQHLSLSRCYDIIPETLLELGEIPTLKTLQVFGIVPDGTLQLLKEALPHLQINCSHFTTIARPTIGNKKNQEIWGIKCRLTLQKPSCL
inactive: alvocidib -0.048 | Tubastatin A -0.077 | [1] 0.044 | defactinib 0.189 | [2] 0.03 | encorafenib -0.053 | [3] 0.085 | alisertib 0.01 | [4] 0.173 | gefitinib 0.058

SNRPF (UniProt P62306)
inactive: alvocidib -0.119 | Tubastatin A -0.028 | [1] -0.02 | defactinib 0.014 | [2] -0.034 | encorafenib 0.021 | [3] 0.014 | alisertib -0.03 | [4] 0.022 | gefitinib 0.084

SH3GL3 isoform 3 (UniProt Q99963)
Chain of UniProt Q99963 (Q99963 whole entry, looked up): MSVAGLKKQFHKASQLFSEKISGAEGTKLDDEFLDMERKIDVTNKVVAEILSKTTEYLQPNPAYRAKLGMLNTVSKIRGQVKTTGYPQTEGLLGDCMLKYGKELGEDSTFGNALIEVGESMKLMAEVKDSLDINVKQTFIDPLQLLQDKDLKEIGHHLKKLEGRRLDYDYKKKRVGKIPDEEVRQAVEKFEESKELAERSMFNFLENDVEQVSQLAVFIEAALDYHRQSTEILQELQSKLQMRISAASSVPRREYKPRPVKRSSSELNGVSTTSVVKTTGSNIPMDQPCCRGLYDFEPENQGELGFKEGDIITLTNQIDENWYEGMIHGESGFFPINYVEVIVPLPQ
inactive: alvocidib -0.263 | Tubastatin A -0.14 | [1] 0.024 | defactinib -0.063 | [2] 0.15 | encorafenib 0.072 | [3] -0.041 | alisertib -0.076 | [4] 0.09 | gefitinib 0.041

STAT2 (UniProt P52630)
inactive: alvocidib 0.02 | Tubastatin A -0.183 | [1] 0.016 | defactinib -0.03 | [2] -0.018 | encorafenib 0.023 | [3] -0.014 | alisertib 0.006 | [4] 0.004 | gefitinib -0.023

TARBP1 (UniProt Q13395)
inactive: alvocidib 0.009 | Tubastatin A -0.118 | [1] -0.066 | defactinib -0.034 | [2] 0.047 | encorafenib 0.073 | [3] -0.236 | alisertib 0.018 | [4] -0.004 | gefitinib 0.011

SSB (UniProt E7ERC4)
inactive: alvocidib 0.132 | Tubastatin A 0.154 | [1] -0.072 | defactinib -0.285 | [2] -0.023 | encorafenib 0.081 | [3] 0.013 | alisertib -0.091 | [4] 0.095 | gefitinib 0.072

SLC16A1 (UniProt P53985)
inactive: alvocidib -0.133 | Tubastatin A -0.012 | [1] 0.042 | defactinib -0.007 | [2] 0.024 | encorafenib -0.016 | [3] -0.059 | alisertib 0.045 | [4] 0.018 | gefitinib 0.032

TADA3 (UniProt O75528)
Chain of UniProt O75528 (O75528 whole entry, looked up): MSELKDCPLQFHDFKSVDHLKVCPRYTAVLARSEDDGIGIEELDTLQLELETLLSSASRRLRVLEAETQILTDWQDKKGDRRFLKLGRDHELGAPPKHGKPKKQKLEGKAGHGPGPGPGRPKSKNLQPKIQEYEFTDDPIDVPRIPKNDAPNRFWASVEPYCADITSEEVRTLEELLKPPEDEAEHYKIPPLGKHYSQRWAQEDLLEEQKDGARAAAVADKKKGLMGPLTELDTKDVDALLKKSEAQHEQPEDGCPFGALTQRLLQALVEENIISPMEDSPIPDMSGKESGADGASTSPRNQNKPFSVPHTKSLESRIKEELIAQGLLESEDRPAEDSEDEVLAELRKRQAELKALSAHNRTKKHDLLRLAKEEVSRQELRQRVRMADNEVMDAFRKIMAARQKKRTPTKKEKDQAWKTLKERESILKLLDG
inactive: alvocidib 0.001 | Tubastatin A -0.04 | [1] 0.044 | defactinib -0.007 | [2] 0.06 | encorafenib 0.029 | [3] -0.024 | alisertib 0 | [4] 0.001 | gefitinib 0.03

SLC38A1 (UniProt Q9H2H9)
inactive: alvocidib -0.111 | Tubastatin A 0.022 | [1] -0.026 | defactinib -0.016 | [2] -0.054 | encorafenib 0.019 | [3] -0.045 | alisertib -0.021 | [4] 0.011 | gefitinib 0.073

SH3BP5L (UniProt Q7L8J4)
Chain of UniProt Q7L8J4 (Q7L8J4 whole entry, looked up): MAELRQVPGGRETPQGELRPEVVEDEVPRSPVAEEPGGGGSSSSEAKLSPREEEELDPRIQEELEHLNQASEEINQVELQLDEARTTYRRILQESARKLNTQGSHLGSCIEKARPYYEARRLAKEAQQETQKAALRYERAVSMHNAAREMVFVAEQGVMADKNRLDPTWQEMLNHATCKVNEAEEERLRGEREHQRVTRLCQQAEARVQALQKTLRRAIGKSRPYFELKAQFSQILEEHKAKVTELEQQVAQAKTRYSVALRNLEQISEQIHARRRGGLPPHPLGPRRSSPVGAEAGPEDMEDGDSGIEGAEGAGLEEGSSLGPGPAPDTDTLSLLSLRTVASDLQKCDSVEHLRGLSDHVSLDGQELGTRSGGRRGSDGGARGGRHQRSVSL
inactive: alvocidib -0.003 | Tubastatin A -0.012 | [1] 0.036 | defactinib -0.003 | [2] -0.015 | encorafenib 0.058 | [3] -0.047 | alisertib 0.021 | [4] 0.015 | gefitinib 0.001

STUB1 (UniProt Q9UNE7)
inactive: alvocidib -0.012 | Tubastatin A -0.193 | [1] 0.003 | defactinib -0.029 | [2] 0.026 | encorafenib -0.025 | [3] 0.135 | alisertib 0.003 | [4] 0.007 | gefitinib -0.003

SMC6 (UniProt Q96SB8)
Chain of UniProt Q96SB8 (Q96SB8 whole entry, looked up): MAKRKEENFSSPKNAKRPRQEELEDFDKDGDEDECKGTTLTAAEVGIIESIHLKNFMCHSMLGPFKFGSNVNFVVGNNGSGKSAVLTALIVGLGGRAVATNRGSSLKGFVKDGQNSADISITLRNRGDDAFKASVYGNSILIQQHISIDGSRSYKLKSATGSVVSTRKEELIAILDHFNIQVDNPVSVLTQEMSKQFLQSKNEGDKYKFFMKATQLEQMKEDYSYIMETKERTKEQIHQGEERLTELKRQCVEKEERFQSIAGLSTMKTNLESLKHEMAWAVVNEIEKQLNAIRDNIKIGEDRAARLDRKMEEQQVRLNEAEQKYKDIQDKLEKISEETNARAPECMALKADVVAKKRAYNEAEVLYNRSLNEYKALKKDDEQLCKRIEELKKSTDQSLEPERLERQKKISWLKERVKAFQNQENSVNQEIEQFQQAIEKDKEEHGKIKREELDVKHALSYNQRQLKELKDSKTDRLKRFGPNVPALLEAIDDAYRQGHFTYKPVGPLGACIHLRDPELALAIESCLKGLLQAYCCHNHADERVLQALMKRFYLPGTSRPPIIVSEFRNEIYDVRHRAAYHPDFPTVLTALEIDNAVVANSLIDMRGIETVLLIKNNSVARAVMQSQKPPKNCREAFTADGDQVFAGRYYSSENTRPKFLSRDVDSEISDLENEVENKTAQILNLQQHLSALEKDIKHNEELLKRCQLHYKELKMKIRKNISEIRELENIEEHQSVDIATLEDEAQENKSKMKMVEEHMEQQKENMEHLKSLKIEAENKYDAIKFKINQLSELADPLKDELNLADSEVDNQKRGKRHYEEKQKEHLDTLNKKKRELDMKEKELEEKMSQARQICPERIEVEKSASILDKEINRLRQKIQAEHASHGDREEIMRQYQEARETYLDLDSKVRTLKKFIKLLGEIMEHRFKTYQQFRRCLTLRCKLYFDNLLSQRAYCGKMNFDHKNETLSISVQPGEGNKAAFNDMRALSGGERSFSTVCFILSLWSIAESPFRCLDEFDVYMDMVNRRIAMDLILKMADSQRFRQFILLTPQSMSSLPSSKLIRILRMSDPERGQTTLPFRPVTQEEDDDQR
inactive: alvocidib -0.017 | Tubastatin A -0.087 | [1] 0.049 | defactinib -0.003 | [2] -0.004 | encorafenib -0.02 | [3] 0.045 | alisertib -0.018 | [4] -0.013 | gefitinib 0.007

SMAP2 (UniProt Q8WU79)
Chain of UniProt Q8WU79 (Q8WU79 whole entry, looked up): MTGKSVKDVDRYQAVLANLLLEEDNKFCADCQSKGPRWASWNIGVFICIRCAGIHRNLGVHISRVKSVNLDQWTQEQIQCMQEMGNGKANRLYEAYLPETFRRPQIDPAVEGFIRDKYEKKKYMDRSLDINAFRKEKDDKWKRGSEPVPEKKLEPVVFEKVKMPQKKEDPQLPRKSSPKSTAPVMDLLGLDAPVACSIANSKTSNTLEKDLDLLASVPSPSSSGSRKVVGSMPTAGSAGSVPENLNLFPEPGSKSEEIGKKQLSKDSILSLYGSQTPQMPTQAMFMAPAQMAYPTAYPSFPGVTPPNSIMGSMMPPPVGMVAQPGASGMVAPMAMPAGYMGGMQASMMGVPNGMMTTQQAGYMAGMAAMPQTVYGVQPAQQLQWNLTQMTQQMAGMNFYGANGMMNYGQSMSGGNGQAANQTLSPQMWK
inactive: alvocidib 0.017 | Tubastatin A -0.002 | [1] -0.058 | defactinib 0.024 | [2] -0.086 | encorafenib 0.047 | [3] -0.037 | alisertib -0.004 | [4] 0.01 | gefitinib -0.03

STARD3 isoform 3 (UniProt Q14849)
Chain of UniProt Q14849 (Q14849 whole entry, looked up): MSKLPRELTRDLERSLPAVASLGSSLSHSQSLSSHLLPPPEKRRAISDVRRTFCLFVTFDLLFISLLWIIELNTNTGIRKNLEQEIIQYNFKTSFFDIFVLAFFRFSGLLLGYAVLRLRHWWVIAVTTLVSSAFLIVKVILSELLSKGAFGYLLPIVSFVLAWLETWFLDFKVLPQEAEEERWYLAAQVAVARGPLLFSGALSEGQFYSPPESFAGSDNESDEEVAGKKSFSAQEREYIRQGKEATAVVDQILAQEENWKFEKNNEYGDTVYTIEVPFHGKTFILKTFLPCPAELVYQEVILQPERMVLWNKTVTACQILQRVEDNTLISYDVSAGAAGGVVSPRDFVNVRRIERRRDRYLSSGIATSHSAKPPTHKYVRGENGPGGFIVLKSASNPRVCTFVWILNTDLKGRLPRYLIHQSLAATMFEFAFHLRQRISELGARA
inactive: alvocidib -0.037 | Tubastatin A 0.079 | [1] 0.004 | defactinib -0.019 | [2] 0.068 | encorafenib -0.029 | [3] 0.055 | alisertib -0.007 | [4] -0.059 | gefitinib 0.081

SPNS1 (UniProt Q9H2V7)
inactive: alvocidib -0.118 | Tubastatin A 0.034 | [1] 0.06 | defactinib 0.095 | [2] -0.03 | encorafenib 0.019 | [3] -0.031 | alisertib 0.047 | [4] 0.019 | gefitinib -0.015
